# Reference: PubChem BioAssay (NCI)
# About 83,000 compounds went through this panel and 20% of them were active in at least one assay; those are over-represented in the sample as a whole.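 A percent growth of 40 corresponds to 60% growth inhibition; 0 means no net growth; -100 means all cells died. Active threshold: below 10.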 A number with no mark means an inactive call. The source made the active and inactive calls.
# System: HL-60(TB) leukemia
# Test: NCI-60 one-dose screen, 48 h (100 = growth as untreated, 0 = no growth, -100 = all killed)
# Conditions: 10 µM unless noted
row,SMILES,growth
1,CSc1ccc(C(=O)Nc2ccc3nnn(/C(C#N)=C/c4ccccn4)c3c2)cc1,6.83% (active)
2,Cc1ccc(C(=O)Nc2ccc(-n3c(C)nc4c(cnn4-c4ccccc4)c3=O)cc2)cc1,51.4%
3,O=c1c(-c2nc(-c3ccccc3)c(-c3ccccc3)[nH]2)coc2ccc(F)cc12,54.3%
4,NC1=NC(c2ccccc2Cl)N=C(Nc2nn[nH]n2)N1 (centres undefined),110%
